Results on 13 compounds are retold here after PubChem BioAssay (NCATS).

Values without a mark were called inactive. Inconclusive results are not listed. Activity calls are given as the source filed them. Unless noted, calls follow the shape of the dose curve; as a rule, active = well fitted curve in either direction with a large enough effect (not every such curve was filed as active); inconclusive = small, poorly fitted or top-dose-only effect, or another doubt; inactive = flat fitted curve, though single readings scatter.

Assay [1] relates to HIV-1 nucleocapsid protein NCp7 (binding to TG oligonucleotide). As to the kind of experiment: HIV Nucleocapsid (AID 346; call rule not given here;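 also: potency is read from the fitted curve at half-maximal effect; potency is for inhibitors that block NC binding and lower polarization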). The note with it: HIV-1 NC / fluorescein-TGTGTGTG probe, fluorescence polarization. The method, boiled down: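 Fluorescence polarization readout: labelled TG4xF oligo (10 nM) with 100 nM nucleocapsid protein, high-salt (250mM NaCl) Hepes pH 7.5 buffer containing zinc and fresh reducing agents. Compounds added by pin tool; incubation 1 hr, room temperature.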

Assay [2] deals with Lysosomal acid glucosylceramidase (Homo sapiens) (UniProt P04062). As to the kind of experiment: Glucocerebrosidase-p2 (AID 348; in the data active = potency below about 10 µM; also: potency is read from the fitted curve at half-maximal effect). The note with it: purified GBA, blue fluorogenic substrate, 40 min. The essentials:
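Compounds titrated from 0.6 nM upwards against 0.2 nM enzyme in pH 5.9 citric acid/KH2PO4, taurocholate, tween-20; blue fluorogenic substrate 80 uM, 40 min room temperature, stopped and read Ex 365/Em 440 for AC50.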

Assay [3] can be described thus: AP1 Signaling Pathway (AID 357). Also: % is scaled to controls: 0 for no effect and ±100 for the full control effect. As to conditions: ME-180 AP-1-bla reporter, EGF-induced, beta-lactamase ratio, 5 h; at 7.69 µM (top of the series) unless noted. The method, boiled down:
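ME-180 cells with beta-lactamase reporter under AP-1 response element, stimulated with EC50 EGF; compounds tested in titration series, 5 h at 37 °C. CCF4 substrate added 2.5 h at room temperature; 460/530 nm emission ratio gave %activity and AC50.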

Assay [4] deals with Cytochrome P450 1A2 (Homo sapiens) (UniProt P05177). As to the kind of experiment: p450-cyp1a2 (AID 410; calls by dose curve;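 also: -100% = full effect of reference inhibitor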). As to conditions: recombinant CYP1A2, luciferin-ME demethylation, luminescence; series mostly up to 11.4 µM. The method, boiled down:
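Luminescent readout of luciferin formed from Luciferin-ME by human CYP1A2; data normalized against complete inhibition by 57 uM furafylline. Enzyme 20nM, substrate 100uM at Km, 100mM KPO4 buffer, 60 min reaction at room temperature.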

Assay [5] is described as follows: NFAT Signaling Pathway (AID 444).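 Also: carbachol stimulus at about its EC50 of 1 µM final; % is scaled to controls: 0 for no effect and ±100 for the full control effect.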 As to conditions: Jurkat NFAT-bla M1, carbachol, beta-lactamase ratio, 5 h; at 7.69 µM (top of the series) unless noted. The essentials:
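Jurkat cells with NFAT-driven β-lactamase reporter and co-expressed M1 receptor, stimulated with carbachol (final 1 uM, ~EC50), compound titration, 5 h at 37 °C. CCF4 loaded 1 h at RT; 460/530 nm ratio gave %activity and AC50.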

Assay [6] can be described thus: Stat Signaling Pathway (AID 446).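 Also: ME-180 cervical cancer cells given 40 pM IL-6 alongside compound; SIE-controlled beta-lactamase reporter measured as 460/530 nm FRET emission ratio; % is scaled to controls: 0 for no effect and ±100 for the full control effect.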 As to conditions: ME-180 (cervical carcinoma) SIE beta-lactamase reporter, IL-6 stimulated, 5 h; at 7.69 µM (top of the series) unless noted. The method, boiled down:
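IL-6/STAT signaling read in ME-180 cells via an SIE beta-lactamase reporter. Stimulus was 40 pM IL-6 (its AC50) for 5 hrs, so both activation and inhibition register.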

For assay [7], the target named is Glucocorticoid receptor (Homo sapiens) (UniProt P04150). As to the kind of experiment: GR-GFP Redistribution (AID 450;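 active = compounds whose dose series gives a full or clear partial fitted curve of increased nuclear translocation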; also: potency is read from the fitted curve at half-maximal effect). The note with it: U2OS GR-GFP nuclear translocation, laser cytometry, 2 h.
Assay [8] shares this target. As to the kind of experiment: GR-EFC Redistribution (AID 451; calls by dose curve; also: potency is read from the fitted curve at half-maximal effect). As to conditions: CHO-K1 GR-EFC translocation, beta-gal luminescence, 2 h. The essentials:
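CHO-K1 cells expressing nuclear EA and GR-ED fragments of b-gal; compounds titrated up to 46 uM final, 2 h at 37 C. GR nuclear translocation read as complemented b-gal luminescence after 1 h RT detection.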

The target of assay [9] is Mitogen-activated protein kinase 10 (Mus musculus) (UniProt Q61831). As to the kind of experiment: JNK3 AlphaScreen Assay (AID 530).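 Also: kinase came from lysate of stimulated human HepG2 cells; signal reports phosphorylation of biotinylated GST-cJun 1-79 at Ser73 with 10 µM ATP; % is scaled to controls: 0 for no effect and ±100 for the full control effect.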 The note with it: JNK3 lysate, c-Jun phosphorylation; series mostly up to 57.1 µM. The method, boiled down:
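Pre-activated (IL-1β/TNFα) JNK3 in HepG2 lysates phosphorylates biotin-GST-cJun(1-79), 10 uM ATP; anti-phospho-cJun(Ser73) AlphaScreen read at room temperature, pH 7.6 Tris buffer. Compounds pre-incubated 15 min as titrations.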

The target in assay [10] is 3',5'-cyclic-AMP phosphodiesterase 4B (Homo sapiens) (UniProt Q07343). As to the kind of experiment: qHTS Assay for Inhibitors of PDE-IV (AID 607; active = well fitted activation curve with a large enough effect in the main read-out, with a control signal flat, not every such curve was filed as active; also: % of control where 0% means no effect). The note with it: HEK293 ACTOne CNG channel cells, membrane potential fluorescence; series mostly up to 22.9 µM. The method, boiled down: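 Live HEK293 cells with a modified cyclic nucleotide-gated (CNG) channel report intracellular cAMP via membrane-potential dye fluorescence (ex 535/em 590 nm). Endogenous PDE-IV was targeted. Compounds were tested at up to 22.9 uM final; RO 20-1724 100 uM served as control.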

Assay [11] has as its target Cytochrome P450 3A4 (Homo sapiens) (UniProt P08684). As to the kind of experiment: qHTS Assay for Activators of Cytochrome P450 3A4 (AID 885; active = well fitted curve in the direction sought with a large enough effect; an effect the other way counts as inactive or inconclusive; also: nearly all actives have a fitted effect of over 65% in size). As to conditions: recombinant CYP3A4, Luciferin-PPXE luminescence, 60 min; series mostly up to 57.1 µM. The method, boiled down:
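Quantitative HTS format: compounds preincubated with 20nM human CYP3A4 and Luciferin-PPXE substrate at KM, reaction started by NADPH regeneration, stopped after 60 min, luciferase luminescence read 20 min later.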
A general note: In qHTS, concentration-response curves come from the screen itself.

Assay [12] shares this target. As to the kind of experiment: qHTS Assay for Inhibitors and Substrates of Cytochrome P450 3A4 (AID 884; active = well fitted curve in the direction sought with a large enough effect; an effect the other way counts as inactive or inconclusive; also: potency is read from the fitted curve at half-maximal effect; nearly all actives have a fitted effect of over 50% in size). As to conditions: recombinant CYP3A4, Luciferin-PPXE luminescence; series mostly up to 57.1 µM. The method, boiled down: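 20 nM human CYP3A4 with 25 uM Luciferin-PPXE (at KM) in 200 mM KPO4, preincubated 10 min with compound; NADPH regeneration started a 60 min RT reaction. Luciferin detected by luminescence, normalized to 57 uM ketoconazole as full inhibition.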

3',5'-cyclic-AMP phosphodiesterase 4B (Homo sapiens), sequence (Q07343 whole entry, looked up): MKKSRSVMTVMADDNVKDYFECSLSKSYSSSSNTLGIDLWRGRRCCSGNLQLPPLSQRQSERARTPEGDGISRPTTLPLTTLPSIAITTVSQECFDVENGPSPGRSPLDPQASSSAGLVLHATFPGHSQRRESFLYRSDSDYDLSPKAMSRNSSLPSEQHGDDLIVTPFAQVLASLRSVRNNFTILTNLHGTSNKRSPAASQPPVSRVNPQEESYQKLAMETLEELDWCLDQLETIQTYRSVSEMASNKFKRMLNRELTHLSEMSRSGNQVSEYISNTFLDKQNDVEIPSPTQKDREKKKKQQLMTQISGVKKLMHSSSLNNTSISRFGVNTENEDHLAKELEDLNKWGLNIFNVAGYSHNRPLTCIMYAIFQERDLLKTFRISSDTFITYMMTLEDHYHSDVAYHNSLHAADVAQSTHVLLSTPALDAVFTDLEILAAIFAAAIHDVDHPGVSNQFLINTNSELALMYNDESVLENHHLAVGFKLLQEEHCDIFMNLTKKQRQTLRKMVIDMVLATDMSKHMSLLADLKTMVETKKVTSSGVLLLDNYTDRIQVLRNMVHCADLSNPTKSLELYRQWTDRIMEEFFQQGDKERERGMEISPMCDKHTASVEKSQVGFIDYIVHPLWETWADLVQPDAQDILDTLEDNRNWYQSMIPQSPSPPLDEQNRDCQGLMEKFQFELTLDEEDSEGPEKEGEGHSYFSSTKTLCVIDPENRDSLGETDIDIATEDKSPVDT
Glucocorticoid receptor (Homo sapiens), sequence (P04150 whole entry, looked up): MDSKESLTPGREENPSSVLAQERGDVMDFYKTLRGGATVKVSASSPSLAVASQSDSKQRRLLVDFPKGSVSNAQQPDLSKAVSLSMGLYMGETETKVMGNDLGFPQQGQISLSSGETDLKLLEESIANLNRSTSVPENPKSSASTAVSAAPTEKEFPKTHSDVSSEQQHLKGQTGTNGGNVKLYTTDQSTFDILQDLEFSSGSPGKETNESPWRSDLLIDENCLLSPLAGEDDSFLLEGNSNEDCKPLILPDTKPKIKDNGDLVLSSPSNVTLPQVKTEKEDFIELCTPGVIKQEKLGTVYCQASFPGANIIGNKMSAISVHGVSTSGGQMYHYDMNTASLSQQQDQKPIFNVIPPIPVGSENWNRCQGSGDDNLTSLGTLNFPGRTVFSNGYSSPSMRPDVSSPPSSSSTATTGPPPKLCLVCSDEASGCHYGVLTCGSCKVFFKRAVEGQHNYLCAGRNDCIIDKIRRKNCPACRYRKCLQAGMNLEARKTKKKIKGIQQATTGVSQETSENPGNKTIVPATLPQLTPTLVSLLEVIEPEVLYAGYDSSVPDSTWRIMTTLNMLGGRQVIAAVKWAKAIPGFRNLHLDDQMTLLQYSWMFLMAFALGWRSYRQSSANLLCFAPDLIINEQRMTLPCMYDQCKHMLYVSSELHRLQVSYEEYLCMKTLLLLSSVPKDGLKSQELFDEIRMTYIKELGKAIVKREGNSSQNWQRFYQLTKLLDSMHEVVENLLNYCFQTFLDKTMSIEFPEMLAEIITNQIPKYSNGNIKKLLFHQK
Cytochrome P450 3A4 (Homo sapiens), sequence (P08684 whole entry, looked up): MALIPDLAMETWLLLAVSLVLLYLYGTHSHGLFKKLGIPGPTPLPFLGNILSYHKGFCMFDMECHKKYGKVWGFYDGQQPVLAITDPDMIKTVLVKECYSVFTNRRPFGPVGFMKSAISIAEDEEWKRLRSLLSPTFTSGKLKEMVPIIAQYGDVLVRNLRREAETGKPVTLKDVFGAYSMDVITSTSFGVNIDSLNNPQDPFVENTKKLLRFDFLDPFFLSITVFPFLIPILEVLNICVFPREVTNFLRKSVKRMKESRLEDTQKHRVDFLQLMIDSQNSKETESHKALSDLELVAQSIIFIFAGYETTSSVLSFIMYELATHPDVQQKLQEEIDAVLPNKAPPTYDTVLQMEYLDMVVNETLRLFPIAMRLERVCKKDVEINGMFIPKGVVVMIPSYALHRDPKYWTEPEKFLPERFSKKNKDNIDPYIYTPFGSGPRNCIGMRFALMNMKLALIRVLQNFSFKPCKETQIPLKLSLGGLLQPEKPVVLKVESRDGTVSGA
Lysosomal acid glucosylceramidase (Homo sapiens), sequence (P04062 whole entry, looked up): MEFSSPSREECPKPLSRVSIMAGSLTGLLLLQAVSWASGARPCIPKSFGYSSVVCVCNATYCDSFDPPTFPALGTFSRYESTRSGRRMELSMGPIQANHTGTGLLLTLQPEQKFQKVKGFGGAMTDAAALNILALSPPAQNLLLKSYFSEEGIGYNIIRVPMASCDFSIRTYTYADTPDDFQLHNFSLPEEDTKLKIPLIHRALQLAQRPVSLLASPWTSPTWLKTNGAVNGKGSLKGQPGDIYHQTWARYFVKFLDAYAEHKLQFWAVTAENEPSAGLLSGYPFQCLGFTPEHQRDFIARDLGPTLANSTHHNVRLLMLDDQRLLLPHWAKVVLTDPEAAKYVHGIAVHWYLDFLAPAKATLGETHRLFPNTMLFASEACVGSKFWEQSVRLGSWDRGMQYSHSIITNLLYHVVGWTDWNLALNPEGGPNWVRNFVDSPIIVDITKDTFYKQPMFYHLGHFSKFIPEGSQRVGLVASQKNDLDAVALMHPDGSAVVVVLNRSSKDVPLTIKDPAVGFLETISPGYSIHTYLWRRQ
Cytochrome P450 1A2 (Homo sapiens), sequence (P05177 whole entry, looked up): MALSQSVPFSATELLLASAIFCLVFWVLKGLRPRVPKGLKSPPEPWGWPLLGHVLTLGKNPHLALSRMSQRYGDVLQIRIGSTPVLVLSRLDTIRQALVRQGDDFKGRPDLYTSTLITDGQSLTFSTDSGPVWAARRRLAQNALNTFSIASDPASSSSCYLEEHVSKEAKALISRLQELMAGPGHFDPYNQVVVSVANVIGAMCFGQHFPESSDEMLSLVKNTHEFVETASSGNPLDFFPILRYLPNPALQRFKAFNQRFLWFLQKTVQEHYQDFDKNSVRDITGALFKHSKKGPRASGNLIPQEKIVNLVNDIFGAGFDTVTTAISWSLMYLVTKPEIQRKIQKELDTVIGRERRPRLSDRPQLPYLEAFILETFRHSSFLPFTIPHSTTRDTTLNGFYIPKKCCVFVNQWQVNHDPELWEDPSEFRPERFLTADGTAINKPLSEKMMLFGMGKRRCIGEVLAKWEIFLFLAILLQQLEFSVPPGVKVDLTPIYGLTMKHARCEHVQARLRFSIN

For `CS(=O)(=O)Nc1cccc(-c2nccc(Nc3ccc(F)cc3)n2)c1`, the Potency in [1] is over 20 µM.
The same measure, in the same setting: with `CN(C)C(=O)c1ccc(-c2nc(NCc3cccs3)c3ccccc3n2)cc1` the figure was over 20 µM; with `COCCn1c(=O)c(CCc2ccccc2)nc2cnc(N3CCN(C)CC3)nc21`, over 20 µM.
As to `c1ccc(C[N+]23CN4CN(CN(C4)C2)C3)cc1`, the Potency in assay [2] was over 11.4 µM; in assay [7], over 46 µM; in assay [8] it was over 9.22 µM. Moreover, the activity change, negative = inhibition in assay [3] is 0.854%; in assay [4] it was -10.1% [at 2.29 µM]; in [5] it was 6.01%; in assay [9], -2.9% [at 11.4 µM]. Besides, in assay [6], the activity, negative = inhibition was 6.74%. Also, the result in [10] was inactive.
Take `CN(C)CCCc1cccnc1`: the Potency in assay [2] was over 11.4 µM; in [7], over 46 µM; in assay [8], over 9.22 µM. Moreover, the activity change, negative = inhibition in assay [3] was 3.48%; in assay [4], -10.2% [at 2.29 µM]; in assay [5] it was 16.7%; in [9], 3.96% [at 11.4 µM]. Besides, the activity, negative = inhibition in [6] is -4.3%. Also, the result in [10] was inactive.
Turning to `O=C(Oc1ccccc1)N1CCC2(CC1)CN(c1ccccn1)C2`, the Potency in assay [1] is over 20 µM.
For `CC1=NN(c2ccc(S(=O)(=O)O)cc2C)C(=[OH+])[C@H]1N=Nc1cc(S(=O)(=O)O)ccc1C(=O)O.O.[Cr]`, the Potency in [2] is over 11.4 µM; in assay [7], over 46 µM; in assay [8], over 9.22 µM. For the same compound, the activity change, negative = inhibition in assay [3] is -5.8%; in [5], 12.1%; in [9], -0.77% [at 11.4 µM]. Besides, the Potency entry in assay [4] is “inactive”. The activity, negative = inhibition in assay [6] is 7.29%. Further, the compound was called inactive in assay [10].
In the case of `CN(C)c1ncc2nc(-c3ccc(F)cc3)c(=O)n(Cc3cccs3)c2n1`, the Potency in assay [1] is over 20 µM. Further, in assay [11], the Potency result is “inactive”.
As for `COc1ccc2[nH]cc(CCNc3ncncc3-c3c(C)noc3C)c2c1`, the Potency in assay [1] was over 20 µM.
With `CN(C)c1ccc(-c2cc(NCc3cccnc3)ncn2)cc1`, the Potency in assay [1] was over 20 µM.
For the compound `O=C(O)[C@@H](O)[C@@H](O)[C@@H]1[O][Sb][O][C@@H]1CO`, the Potency in assay [2] is over 11.4 µM; in assay [7], over 46 µM; in assay [8] it was over 9.22 µM. Also, the activity change, negative = inhibition was 4.54% in [3], -5.1% [at 2.29 µM] in assay [4], 5.74% in assay [5] and 1.63% [at 11.4 µM] in assay [9]. Further, the activity, negative = inhibition in assay [6] is 1.94%. In assay [10], the outcome was inactive.
Take `O=C(O)[C@H]1[O][Sb][O][C@@H](C(=O)O)C1O` (stereo partly specified): the figures for the Potency in [2], in [7] and in [8] were over 11.4 µM, over 46 µM and over 9.22 µM, respectively. Further, the activity change, negative = inhibition in assay [3] was 1.25%; in assay [4], -15% [at 2.29 µM]; in [5], 8.28%; in [9] it was -2.33% [at 11.4 µM]. Moreover, the activity, negative = inhibition in assay [6] is 6.32%. Moreover, in [10], the call was inactive.
As for `c1cncc(CNc2cc(-c3ccc4c(c3)OCO4)ncn2)c1`, the results for the Potency in [1] and in assay [12] were over 20 µM and 0.794 µM (active), respectively. The Potency result in assay [11] is “inactive”.
